Holding throughout (assay): NCI-60 one-dose screen, 48 h (100 = growth as untreated, 0 = no growth, -100 = all killed)
What all share (conditions): 10 µM

The test system of experiment [1] is NCI-H23 lung.
The subject of experiment [2] is NCI-H322M lung.
Experiment [3] relates to HOP-62 NSCLC.
The test system of experiment [4] is NCI-H460 lung.
Experiment [5] relates to HOP-92 NSCLC.
For experiment [6], the system named is NCI-H522 lung.
Experiment [7] relates to A549/ATCC NSCLC.
The subject of experiment [8] is 786-0 renal.
Experiment [9] has as its system COLO 205 colon.
Experiment [10] has as its system NCI-H226 lung.

About 83,000 compounds went through this panel and 20% of them were active in at least one assay; those are over-represented in the sample as a whole.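 Results are percent growth after 48 hours of single-concentration exposure. 100 means growth as in untreated cells, lower positive values show inhibition; negative values down to -100 show cell death.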 A number with no mark means an inactive call. Activity calls are given as the source filed them. Rule for the calls: active = growth percent below 10; inactive = the rest.

Regarding `CC(=O)OCC(COC(C)=O)(COC(C)=O)COC(C)=O`, the growth was 102% in experiment [1]; 99.5% in experiment [2]; 102% in [3]; 104% in experiment [4]; 105% in [5]; 99.4% in experiment [6]. For the same molecule, the growth in experiment [7] is 111%; in experiment [8], 112%; in [9] it was 109%.

`Nc1c(C(=O)Nc2ccccc2F)sc2nc3c(cc12)C(=O)CCC3`: the growth is 42.8% in experiment [1]; 68.8% in experiment [2]; 42.7% in [3]; 11.4% in experiment [4]; 53.6% in experiment [5]; -15.2% (active) in [6]. Moreover, the growth was 22% in experiment [7], 41.5% in experiment [8] and 5.76% (active) in experiment [9].

Consider `Cn1c(=O)c2[nH]c(C(O)c3ccc(Cl)cc3)nc2n(C)c1=O` (stereo unspecified), for which the growth is 98.8% in experiment [1]; 111% in experiment [2]; 94.7% in experiment [3]; 100% in [4]; 76.1% in experiment [5]; 96.7% in [6]. The growth is 96.3% in [7], 98.6% in [8] and 102% in [9].

For the molecule `CC(=O)c1c(O)cc2c3c1OC(C)(C)C1CCC(C)(CC31)O2` (stereo unspecified), the growth was 100% in experiment [1]; 98% in experiment [2]; 106% in experiment [3]; 108% in [4]; 92% in [5]; 102% in experiment [6]. Moreover, the figures for the growth in [8] and in experiment [9] were 104% and 92.3%, respectively.

As to `CC(C)c1[nH]nc2c(NCc3ccc(-c4ccccn4)cc3)nc(SCCN(C)C)nc12`, the growth in experiment [1] is -23.8% (active); in experiment [2] it was 17%; in experiment [3] it was -11.2% (active); in experiment [4], 8% (active); in [5], -15.9% (active); in experiment [6], -48.3% (active). For the same molecule, the growth is 8.6% (active) in [7], 11.3% in experiment [8] and -42% (active) in [9].

Regarding `c1ccc(CNc2nc(Nc3ccc(-c4nc5ccccc5[nH]4)cc3)c3cn[nH]c3n2)cc1`, the growth in experiment [1] is 14.5%; in [2], 28.6%; in [3], -17.4% (active); in [4], 4.06% (active); in experiment [5], 14.7%; in [6], -45.7% (active). The growth in experiment [8] was -78.4% (active); in experiment [9], -60.1% (active).

On to `CCCCCCCCCCCC(c1ccccc1)N(C)C` (stereo unspecified), for which the growth was 102% in experiment [1]; 103% in [2]; 119% in [3]; 105% in experiment [4]; 74.2% in [5]; 103% in experiment [6]. Besides, the values for the growth in experiment [7], in experiment [8] and in [9] were 97.5%, 104% and 101%, respectively.

As for `CC(C)C[C@H](NC(=O)Cn1ccc(Nc2ccccc2)cc1=O)B(O)O`, the growth is 44.1% in experiment [1]; 91.5% in experiment [2]; 49.5% in experiment [3]; 77.3% in experiment [4]; 1.31% (active) in experiment [5]; -24% (active) in experiment [6]. Moreover, the growth is 71.4% in experiment [7], 33.1% in experiment [8] and 40.8% in experiment [9].

As to `C[C@H](NC(=O)[C@@H]1CSSC[C@@H](NC(=O)Cc2nc3ccccc3cc2O)C(=O)NCC(=O)N1C)c1ccccc1`, the growth is 106% in experiment [1]; 105% in [2]; 90.2% in [3]; 94.2% in experiment [4]; 116% in experiment [5]; 88.3% in experiment [6]. The results for the growth in experiment [7], in [8] and in [9] were 90.5%, 114% and 89.7%, respectively.

On to `COC(=O)c1cnc2c(c1)Oc1ccccc1-c1ccnn1-2`, for which the growth in [1] was 95.8%; in [2], 105%; in experiment [3] it was 92.5%; in experiment [4] it was 104%; in [5] it was 86.9%; in experiment [6] it was 80.3%. Further, the growth was 86.3% in experiment [7], 90.6% in experiment [8] and 101% in experiment [9].

Take `N#CN1CC[C@H](C(=O)Nc2ncc(-c3ccccc3)s2)C1`: the growth was -9.83% (active) in experiment [1]; 28.4% in experiment [2]; -3.88% (active) in [3]; 2.02% (active) in [4]; 0.798% (active) in [5]; -35.6% (active) in experiment [6]. For the same molecule, the values for the growth in experiment [7], in experiment [8] and in experiment [9] were -5.79% (active), 3.56% (active) and -63.3% (active), respectively.

With `COc1ccc(-c2cn[nH]c2-c2cc(OC)c(OC)c(OC)c2)cc1`, the growth is 56.7% in experiment [10]; 26.4% in experiment [2]; 45.2% in experiment [3]; 3.25% (active) in [4]; -5.63% (active) in [5]; -17.9% (active) in experiment [6]. The growth in [7] is 21.2%; in experiment [8], -4.65% (active); in experiment [9], -68% (active).

On to `CC(=O)N(O)c1ccc(/C=C/c2ccccc2)cc1`, for which the growth was -20.6% (active) in [10]; 29.4% in experiment [2]; 42.7% in experiment [3]; 8.15% (active) in experiment [4]; -5.13% (active) in experiment [5]; 68.3% in experiment [6]. Moreover, the growth is 25.6% in [7], 19.9% in experiment [8] and 46.5% in [9].

Consider `CC1(C)CCc2cc(-c3ccn(S(=O)(=O)c4ccc(Cl)cc4)n3)ccc2O1`, for which the growth in experiment [10] was 74.4%; in experiment [2], 94.2%; in [3], 92.9%; in experiment [4] it was 73.8%; in experiment [5], 8% (active); in [6], 66.2%. Besides, the growth in experiment [7] was 67.4%; in [8], 71.4%; in [9], 117%.

As for `CCCCCCOc1ccc(/C=C/C(=O)c2ccc(B(O)O)cc2)cc1`, the growth in experiment [10] was 75.6%; in [2] it was 85.9%; in experiment [3], 89.8%; in experiment [4], 91.7%; in experiment [5], 5.7% (active); in [6] it was 66.1%. The growth in experiment [8] is 73%; in experiment [9] it was 103%.

For `O=C(Nc1cccc([N+](=O)[O-])c1)NN1CCCCCC1`, the growth in [10] is 95.7%; in experiment [2], 111%; in experiment [3], 111%; in experiment [4], 91.2%; in experiment [5], 80.8%; in experiment [6], 90%. For the same molecule, the results for the growth in experiment [7], in experiment [8] and in experiment [9] were 87%, 96.3% and 104%, respectively.

In the case of `CCOc1ccc2c(c1)CC[C@@H]1[C@@H]2CC[C@]2(C)[C@@H](O)[C@@H](O)C[C@@H]12`, the growth in experiment [10] is 85.7%; in experiment [2], 91.4%; in [3], 114%; in experiment [4], 100%; in experiment [5], 122%; in experiment [6] it was 119%. Besides, the results for the growth in [7], in experiment [8] and in experiment [9] were 80.3%, 101% and 112%, respectively.

In the case of `CCCCCc1cc[n+](CC(=O)c2ccc(Cl)cc2)cc1`, the growth in experiment [10] is 90.8%; in experiment [2] it was 85.3%; in [4], 98.5%; in experiment [5], 78%; in [6] it was 72.1%; in [7], 91.3%. The results for the growth in experiment [8] and in [9] were 76.2% and 80.5%, respectively.

`CNC(=O)c1cc(Oc2ccc(NC(=O)Nc3ccc(Cl)c(OC(C)C)c3)c(F)c2)ccn1`: the growth is 52.5% in [10]; 81.1% in [2]; 61.1% in experiment [4]; 60.1% in experiment [5]; 25.3% in experiment [6]; 44.5% in [7]. Besides, the growth in [8] is 107%; in [9], 33.5%.

For the molecule `COc1cc(-c2cc(/C=C/C(C)=O)[nH]n2)cc(OC)c1OC`, the growth in experiment [10] is 81.7%; in [2] it was 79.4%; in experiment [4], 95.2%; in experiment [5], 74.9%; in [6] it was -66% (active); in experiment [7], 86.2%. Further, the growth in [8] was 84.5%; in [9], 93.4%.

Take `O=C(NC1CCN(Cc2ccccc2)CC1)c1cc(-c2ccncc2)nc2ccc(Cl)cc12`: the growth in [10] is 26.9%; in experiment [2], 32.5%; in experiment [3], 45.6%; in [4], 6.31% (active); in experiment [5], 27.7%; in experiment [6], 28.6%. The values for the growth in experiment [8] and in experiment [9] were 31.1% and 18.5%, respectively.

Regarding `CCOC(=O)c1ccc(NC(=O)Nc2nncs2)cc1`, the growth in experiment [2] was 43.2%; in experiment [3], 26.4%; in [4], 7.58% (active); in experiment [5] it was 58.2%; in experiment [6] it was 7.15% (active); in [8], 35.4%. Further, the growth in experiment [9] is -25.9% (active).

As for `COc1cc2c3c(cccc3c1)C(=O)N(CCN1CCCC1)C2=O`, the growth was 0.818% (active) in experiment [10]; 13.6% in experiment [2]; 25.7% in [3]; -22% (active) in experiment [4]; -8.44% (active) in experiment [5]; -11% (active) in [6]. For the same molecule, the figures for the growth in experiment [7], in experiment [8] and in experiment [9] were 6.08% (active), 36.1% and 4.92% (active), respectively.

For the molecule `COc1cc(C2CC(=O)Nc3c2c(C)nn3-c2nc3ccccc3[nH]2)cc(OC)c1O` (stereo unspecified), the growth is 66% in [10]; 80.4% in experiment [2]; 88.6% in [3]; 36.2% in [4]; 32% in experiment [5]; 64.8% in [6]. Also, the growth was 40.1% in [7], 53.1% in experiment [8] and 106% in [9].

For the molecule `Nc1ncncc1-c1ccc(F)cc1`, the growth in experiment [10] is 108%; in experiment [2], 108%; in experiment [3] it was 105%; in experiment [4], 110%; in [5], 95.9%; in experiment [6], 119%. For the same molecule, the growth in experiment [7] was 106%; in [8], 104%; in experiment [9], 114%.

For the origin of these results see PubChem BioAssay (NCI).
